Data on two compounds can be found in PubChem BioAssay AID2017 (National Center for Advancing Translational Sciences (NCATS), 2009).

For the assay, the system named is 4-diphosphocytidyl-2-C-methyl-D-erythritol kinase IspE (bacterial, species not stated). Description: Confirmatory Assay for Inhibitors of Human Galactokinase (GALK): CDP-Me assay counterscreen. The text has this: NIH Molecular Libraries Probe Production Centers Network [MLPCN] NIH Chemical Genomics Center [NCGC] MLPCN Grant: R03 MH085689-01 Assay Submitter (PI): Kent Lai (University of Utah School of Medicine, 50 N Mario Capecchi Drive, Salt Lake City, UT 84132) NCGC Assay Overview The GHMP kinase family is a unique class of important enzymes that plays an essential role in many metabolic processes. It contains more than 170 protein members among which are the galactokinase (GALK) and the CMK enzymes. GALK plays a crucial role in galactose processing and is a potential therapeutic target for Classic Galactosemia (OMIM: 230400). CMK is involved for the non-mevalonate synthesis of isoprenoids precursors and natural products like sterols or ubiquinones which are important to many biological functions. […]
NCGC Assay Protocol Summary: Three uL/well of substrate solution (15 uM ATP, 30 uM CDP-ME, 20 mM HEPES pH8.0, 5 mM MgCl2, 40 mM KCl, 1 mM DTT, 0.01% BSA final concentration) was dispensed into 1536-well, assay plates (Greiner, solid white medium-binding plates) with Aurora Discovery BioRAPTR Flying Reagent Dispenser (FRD; Beckton-Dickenson). […] After 1 min, luminescence was detected with the ViewLux plate reader (Perkin Elmer, Waltham, MA) using a 1 sec exposure time and 2x binning settings.
(A counterscreen serves to expose hits that act by an unwanted route or on another target.)

Each structure is given as a SMILES string. Results filed as inconclusive are left out. The source made the active and inactive calls. The call rests on the fitted dose curve; in most records, active means well fitted curve in the direction sought with a large enough effect; inconclusive means small, poorly fitted or top-dose-only effect, or another doubt; inactive means no such curve, though single readings can be large or run the other way.

With `O=C1NC(=S)N(Cc2ccco2)C(=O)/C1=C\c1cccs1`, the outcome was inactive. Turning to `COCCCn1c(N)c(C(=O)NCc2ccco2)c2nc3ccccc3nc21`, the compound was classed as inactive.
